# Experimental data: PubChem BioAssay (NCATS)
# “And” between values parts separate entries of the source, which are not always exact repeats. Equal entries are not always repeated. Results filed as inconclusive are left out. The source made the active and inactive calls. Unless noted, calls follow the shape of the dose curve; as a rule, active = well fitted inhibition curve with a large enough effect; inconclusive = small, poorly fitted or top-dose-only effect; inactive = flat fitted curve, though single readings scatter.
# Target: Voltage-gated inwardly rectifying potassium channel KCNH2 (Homo sapiens) (UniProt Q12809)
# Assay: qHTS Assay for Small Molecule Inhibitors of the Human hERG Channel Activity (AID 588834);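 also: top concentration of the series differs between compounds; % is scaled to controls: 0 for no effect and ±100 for the full control effect; lower thallium flux fluorescence means stronger hERG block; nearly all actives have a fitted effect of over 50% in size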
# Settings: U2OS BacMam hERG, FluxOR thallium flux fluorescence; series mostly up to 92.2 µM; activity change, negative = inhibition: at the top concentration
# In short: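 Blockade is seen as reduced FluxOR thallium-flux fluorescence in U2OS cells expressing hERG from a BacMam construct, in Opti-MEM with 2% FCS. Concentration-response data fitted to the Hill equation for AC50.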
# Sequence of Voltage-gated inwardly rectifying potassium channel KCNH2 (Homo sapiens) (Q12809 whole entry, looked up): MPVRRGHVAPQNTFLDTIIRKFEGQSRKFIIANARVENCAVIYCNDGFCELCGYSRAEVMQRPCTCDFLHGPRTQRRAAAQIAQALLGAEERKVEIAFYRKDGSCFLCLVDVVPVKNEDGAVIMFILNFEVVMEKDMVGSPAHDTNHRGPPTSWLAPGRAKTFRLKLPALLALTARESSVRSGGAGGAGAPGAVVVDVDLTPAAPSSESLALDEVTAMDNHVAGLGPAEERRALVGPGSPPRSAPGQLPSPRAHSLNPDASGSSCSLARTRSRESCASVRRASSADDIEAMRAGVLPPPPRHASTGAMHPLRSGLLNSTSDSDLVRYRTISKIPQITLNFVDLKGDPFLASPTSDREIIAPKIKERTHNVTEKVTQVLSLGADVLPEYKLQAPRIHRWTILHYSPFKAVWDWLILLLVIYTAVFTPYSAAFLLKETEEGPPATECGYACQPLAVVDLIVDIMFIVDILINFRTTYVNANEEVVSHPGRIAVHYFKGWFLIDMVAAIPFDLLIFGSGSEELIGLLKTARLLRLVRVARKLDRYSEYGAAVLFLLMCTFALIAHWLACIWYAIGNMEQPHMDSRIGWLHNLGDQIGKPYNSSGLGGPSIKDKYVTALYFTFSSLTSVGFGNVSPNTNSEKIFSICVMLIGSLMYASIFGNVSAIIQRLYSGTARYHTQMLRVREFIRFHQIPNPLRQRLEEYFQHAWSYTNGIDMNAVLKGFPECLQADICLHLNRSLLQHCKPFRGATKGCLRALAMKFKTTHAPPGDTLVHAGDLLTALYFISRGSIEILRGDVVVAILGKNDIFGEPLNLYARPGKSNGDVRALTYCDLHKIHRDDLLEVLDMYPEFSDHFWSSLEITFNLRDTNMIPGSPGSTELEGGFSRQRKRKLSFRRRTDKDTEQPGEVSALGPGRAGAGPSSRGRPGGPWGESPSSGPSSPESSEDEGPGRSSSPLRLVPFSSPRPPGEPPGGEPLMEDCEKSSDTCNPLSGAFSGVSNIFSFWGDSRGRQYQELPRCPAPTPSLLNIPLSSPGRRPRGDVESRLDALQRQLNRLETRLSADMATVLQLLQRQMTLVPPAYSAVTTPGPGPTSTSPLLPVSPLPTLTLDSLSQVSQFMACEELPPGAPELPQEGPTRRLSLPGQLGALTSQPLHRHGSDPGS
Structure (SMILES),"activity change, negative = inhibition",Potency
Brc1ccccc1,5.88% (inactive),
C=C(C)C#N,-6.14% (inactive),
CCSC(=O)Cl,0.633% (inactive),
Cc1cccc([N+](=O)[O-])c1,-4.09% (inactive),
Nc1c(Cl)c(Cl)nc(C(=O)O)c1Cl,5.33% (inactive),
CC(C)(C)OOC(C)(C)C,10% (inactive),
C=C(C)C(=O)OCC1CO1 (stereo unspecified),-14.9% (inactive),
Cc1ccc([N+](=O)[O-])cc1C,-0.0511% (inactive),
O=[N+]([O-])c1ccc(Cl)c(Cl)c1,-11.4% (inactive),
C=CC(=C)C,6.4% (inactive),
Cc1ccc2ccccc2c1,-17.9% (inactive),
Nc1ccccc1Cl,7.48% (inactive),
Clc1ccc2ccccc2c1,2.1% (inactive),
[O-][Br+2]([O-])O,,inactive
Clc1nc(Cl)nc(Nc2ccccc2Cl)n1,8.22% (inactive),
OCC1CO1 (stereo unspecified),7.8% (inactive),
C=CCOC(=O)c1ccccc1N,2.09% (inactive),
CCN(CC)c1ccccc1,0.676% (inactive),

Structure (SMILES),"activity change, negative = inhibition",Potency
S=C=Nc1cccc2ccccc12,1.32% (inactive),
N#CCCCl,,inactive
Cc1ccccc1N,,inactive
C=CCOC(C)=O,6.78% (inactive),
CCCC(=O)Cl,-1.05% (inactive),
NC(=S)Nc1ccccc1,,inactive
O=C(Cl)/C=C/C(=O)Cl,-4.82% (inactive),
C=C(Cl)Cl,4.16% (inactive),
ClCBr,1.22% (inactive),
COc1ccc(C=O)cc1OC,-0.436% (inactive),
C=CC(=O)OCC,-2.58% (inactive),
c1nc[nH]n1,-2.01% (inactive),
c1ccc2c(c1)CCCC2,2.22% (inactive),
CCCSC(=O)Cl,2.8% (inactive),
Clc1cccc(C(Cl)(Cl)Cl)n1,-4.96% (inactive),
O=NN(c1ccccc1)c1ccccc1,-2.8% (inactive),
C1CCC2CCCCC2C1 (stereo unspecified),6.72% (inactive),
CC(O)CCl (stereo unspecified),8.64% (inactive),

# System: not listed separately
# Assay: qHTS assay for small molecule agonists of the antioxidant response element (ARE) signaling pathway (AID 651741; active = well fitted activation curve with a large enough effect in the signal ratio; the % refers to the signal ratio; also: potency is read from the fitted curve at half-maximal effect; as to activation: % of control where 0% means no effect)
# Settings: HepG2 ARE-bla reporter, beta-lactamase FRET ratio, 16 h; series mostly up to 96 µM; activation: at the top concentration
# In short: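 Seeding 2,000 ARE-bla HepG2 cells per well preceded a 5 h incubation at 37 C/5% CO2 and a 16 h compound exposure at 37 C. Beta-lactamase reporter activity was then quantified by fluorescence after 2 h with LiveBLAzer B/G FRET substrate.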
Structure (SMILES),Potency,activation
CCOP(=S)(OCC)SCSC(C)(C)C,inactive,
CCSC(=O)Cl,,7.97% (inactive)
Cc1cccc([N+](=O)[O-])c1,inactive,
Nc1c(Cl)c(Cl)nc(C(=O)O)c1Cl,inactive,
CC(C)(C)OOC(C)(C)C,,1.09% (inactive)
Cc1ccc([N+](=O)[O-])cc1C,,9.62% (inactive)
Cc1ccc2ccccc2c1,,3.68% (inactive)
Nc1ccccc1Cl,,-1.89% (inactive)
Clc1ccc2ccccc2c1,,7.26% (inactive)
[O-][Br+2]([O-])O,inactive,
OCC1CO1 (stereo unspecified),inactive,
C=CC(N)=O,,9.3% (inactive)
CCN(CC)c1ccccc1,,-1.56% (inactive)
S=C=Nc1cccc2ccccc12,47.3 µM (active),
N#CCCCl,inactive,
O=NN(CCO)CCO,,4.81% (inactive)
Cc1ccccc1N,,1.93% (inactive)
C=CCOC(C)=O,,3.1% (inactive)
NC(=S)Nc1ccccc1,,8.68% (inactive)
O=C(Cl)/C=C/C(=O)Cl,,11.4% (inactive)
C=C(Cl)Cl,,6.54% (inactive)
COc1ccc(C=O)cc1OC,inactive,
C=CC(=O)OCC,,-1.79% (inactive)
c1ccc2c(c1)CCCC2,,1.93% (inactive)
CCCSC(=O)Cl,,-0.524% (inactive)
Clc1cccc(C(Cl)(Cl)Cl)n1,inactive,
CC(O)CCl (stereo unspecified),54.5 µM (active),

# System: not listed separately
# Assay: qHTS assay for small molecule activators of the p53 signaling pathway (AID 651743; active = well fitted activation curve with a large enough effect in the signal ratio, not every such curve was filed as active; the % refers to the signal ratio; also: % of control where 0% means no effect)
# Settings: HCT-116 p53RE-bla, beta-lactamase FRET ratio, 16 h; activation: active compounds read high
# In short: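 Screen for p53 pathway agonists uses stably transfected p53RE-bla HCT-116 cells, 4,000 per well, treated 16 h at 37 C with compounds in DMSO.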
row,Structure (SMILES),activation
1,Brc1ccccc1,-1.82% (inactive) and -1.95% (inactive)
2,CCOP(=S)(OCC)SCSC(C)(C)C,3.78% (inactive) and -1.22% (inactive)
3,C=C(C)C#N,-0.28% (inactive) and -1.48% (inactive)
4,CCSC(=O)Cl,-1.99% (inactive)
5,Cc1cccc([N+](=O)[O-])c1,-0.671% (inactive)
6,Nc1c(Cl)c(Cl)nc(C(=O)O)c1Cl,-3.11% (inactive) and -9.55% (inactive) and -6.83% (inactive)
7,CC(C)(C)OOC(C)(C)C,-4.97% (inactive)
8,C=C(C)C(=O)OCC1CO1 (stereo unspecified),-0.637% (inactive)
9,C=CC(=C)C,-2.92% (inactive)
10,Cc1ccc2ccccc2c1,-0.481% (inactive)
11,Nc1ccccc1Cl,-1.73% (inactive)
12,Clc1ccc2ccccc2c1,1.92% (inactive)
13,[O-][Br+2]([O-])O,-0.499% (inactive) and 0.319% (inactive)
14,Clc1nc(Cl)nc(Nc2ccccc2Cl)n1,-1.67% (inactive) and -3.76% (inactive)
15,OCC1CO1 (stereo unspecified),-2.94% (inactive) and 1.37% (inactive)
16,C=CC(N)=O,-1.86% (inactive) and -1.05% (inactive) and 3.38% (inactive)
17,CC(C)(c1ccccc1)c1ccc(O)cc1,-4.52% (inactive) and -0.799% (inactive)

row,Structure (SMILES),activation
1,CCN(CC)c1ccccc1,0.724% (inactive)
2,S=C=Nc1cccc2ccccc12,3.44% (inactive)
3,N#CCCCl,-0.742% (inactive) and -1.01% (inactive)
4,O=NN(CCO)CCO,-2.59% (inactive)
5,Cc1ccccc1N,-1.62% (inactive) and -3.19% (inactive)
6,C=CCOC(C)=O,-2.44% (inactive)
7,CCCC(=O)Cl,-0.024% (inactive)
8,O=C(Cl)/C=C/C(=O)Cl,-2.72% (inactive)
9,C=C(Cl)Cl,-1.18% (inactive)
10,COc1ccc(C=O)cc1OC,-1.53% (inactive) and 0.661% (inactive)
11,c1nc[nH]n1,-1.22% (inactive)
12,c1ccc2c(c1)CCCC2,2.11% (inactive)
13,CCCSC(=O)Cl,-3.85% (inactive)
14,Clc1cccc(C(Cl)(Cl)Cl)n1,0.471% (inactive) and 1.28% (inactive)
15,O=NN(c1ccccc1)c1ccccc1,-0.087% (inactive) and -2.72% (inactive)
16,C1CCC2CCCCC2C1 (stereo unspecified),-0.562% (inactive)
